Shown are actives, neighbours in structure and some others; about 5.5% of the full set was active somewhere.
Six1-Eya2 blk – inhibitors of human Six1/Eya2 interaction; Q15475+O00167; AlphaScreen GST-Six1/His-Eya2 binding, biochemical; active compounds read low; activity change, % (concentration not given with the values); 360,000 tested, 0.56% active; AID 651725; in the data active = activity change below about -65%; inconclusive = mostly about -30% to -63%; also: % is scaled to controls: 0 for no effect and ±100 for the full control effect
Target sequence (O00167 whole entry, looked up): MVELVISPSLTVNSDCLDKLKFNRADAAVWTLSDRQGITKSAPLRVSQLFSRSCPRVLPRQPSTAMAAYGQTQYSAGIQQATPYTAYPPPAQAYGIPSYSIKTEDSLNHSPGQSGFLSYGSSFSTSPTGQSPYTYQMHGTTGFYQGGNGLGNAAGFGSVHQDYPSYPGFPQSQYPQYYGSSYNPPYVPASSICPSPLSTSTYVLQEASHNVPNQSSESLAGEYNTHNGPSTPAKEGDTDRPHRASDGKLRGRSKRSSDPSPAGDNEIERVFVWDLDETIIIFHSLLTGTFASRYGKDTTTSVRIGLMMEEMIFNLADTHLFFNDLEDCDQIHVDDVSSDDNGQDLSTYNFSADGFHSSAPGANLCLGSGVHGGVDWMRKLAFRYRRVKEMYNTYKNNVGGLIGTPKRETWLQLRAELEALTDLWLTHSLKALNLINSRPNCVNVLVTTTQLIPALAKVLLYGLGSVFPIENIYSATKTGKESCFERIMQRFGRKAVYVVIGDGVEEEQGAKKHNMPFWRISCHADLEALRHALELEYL
Target sequence (Q15475 whole entry, looked up): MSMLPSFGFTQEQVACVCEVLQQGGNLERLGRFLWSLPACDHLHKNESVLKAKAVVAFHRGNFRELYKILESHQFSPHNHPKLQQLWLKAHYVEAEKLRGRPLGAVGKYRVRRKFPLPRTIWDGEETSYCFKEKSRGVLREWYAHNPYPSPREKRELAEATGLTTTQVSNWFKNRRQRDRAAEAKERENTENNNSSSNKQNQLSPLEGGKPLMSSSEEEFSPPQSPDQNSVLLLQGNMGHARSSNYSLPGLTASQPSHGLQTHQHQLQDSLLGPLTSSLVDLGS
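Homogeneous AlphaScreen proximity assay pairing GST-Six1 with His-tagged Eya2 (added as 5X mix: 250 nM and 500 nM) in 50 mM Tris pH 8.0, 300 mM NaCl, 1 mM TCEP. Glutathione donor and nickel acceptor beads; 1 h, 37 °C, dark.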
CtBP-E1A blk – CtBP/E1A binding inhibition | AlphaScreen GST-E1A/His-CtBP binding, 1536-well; active compounds read low | activity change, % (concentration not given with the values) | 340,000 tested, 0.49% active | AID 651724; in the data active = activity change below about -65%; inconclusive = mostly about -30% to -63%; also: % is scaled to controls: 0 for no effect and ±100 for the full control effect
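GST-E1A and His-tagged CtBP (125 nM each as 5X stock) were preincubated with pin-transferred compound for 2 h at 37 °C in the dark, then glutathione donor and nickel acceptor beads were added for 1 h before AlphaScreen reading.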
VP16 counter – inhibits Gal4-VP16 luciferase reporter, ROR gamma counter-screen. Potency, µM (titrated, usually from 53.6 µM), without a hit: top-dose activity, negative = inhibition, usual class: inhibitors. AID 2546. 310,000 tested, 3.5% active. Drosophila S2 Gal4-VP16 UAS-luciferase, luminescence, 20 h;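 also: Gal4-VP16 expression switched on by copper sulfate through the metallothionein promoter; potency is read from the fitted curve at half-maximal effect; % is scaled to controls: 0 for no effect and ±100 for the full control effect; nearly all actives have a fitted effect of over 50% in size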
CBFb-RUNX1 inh – CBF-beta/RUNX1 interaction disruption. AlphaScreen CBFb-His/RUNX1-biotin binding, biochemical. Potency, µM (series often up to 59.8 µM), inactives show top-dose activity, negative = inhibition, usual class: inhibitors. 230,000 tested, under 10 active. AID 1477; also: % of control where 0% means no effect
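Proteins preincubated together for 20 min at RT before compound addition; 15 min later, nickel and streptavidin beads were added and left 90 min prior to AlphaScreen measurement.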
MBNL1 CUG block – MBNL1-poly(CUG) RNA binding inhibition; Q9NR56; Potency, µM (series often up to 57.5 µM), without a hit: at the top dose activity change, negative = inhibition, hits mostly inhibitors; TR-FRET MBNL1-His/biotin-(CUG)12 binding, 665/545 ratio; 280,000 tested, 0.036% active; active = well fitted inhibition curve with a large enough effect in the signal ratio, with a control signal flat, not every such curve was filed as active; inconclusive = small, poorly fitted or top-dose-only effect, or effect the other way, or a change in a side signal; inactive = no such curve, though single readings can be large or run the other way; the % refers to the signal ratio; also: potency is read from the fitted curve at half-maximal effect; % is scaled to controls: 0 for no effect and ±100 for the full control effect
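Compounds (final 92 nM to 58 uM) are added to His-tagged MBNL1 and biotin-(CUG)12, then terbium anti-His antibody and streptavidin-XL665 (5 nM final). After 60 min at room temperature, the 665/545 nm ratio is read.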
RORgamma inh – ROR gamma (mouse) transcription inhibition; P51450; Drosophila S2 Gal4-RORgamma UAS-luciferase reporter, 20 h; Potency, µM (highest dose often 53.6 µM), inactives show top-dose activity change, negative = inhibition, actives largely listed as inhibitors; 310,000 tested, 5.4% active; also: potency is read from the fitted curve at half-maximal effect; % is scaled to controls: 0 for no effect and ±100 for the full control effect; nearly all actives have a fitted effect of over 60% in size
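Stably transfected Drosophila Schneider cells are the test system, with ROR gamma fused to Gal4 and luciferase under UAS control; luminescence is read after 20 hr of 700 uM copper sulfate induction at ambient temperature.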
The depositor's hits bear a star; ? = inconclusive; nt = no result given; ! = not active in a repeat; [ ] = remark or other dose. Unless noted, calls follow the shape of the dose curve; as a rule, active = well fitted curve in the direction sought with a large enough effect; inconclusive = small, poorly fitted or top-dose-only effect, or another doubt; inactive = no such curve, though single readings can be large; an effect the other way counts as inactive or inconclusive.

SMILES | Six1-Eya2 blk | CtBP-E1A blk | VP16 counter | CBFb-RUNX1 inh | MBNL1 CUG block | RORgamma inh
Cc1noc(C)c1-c1nc(Nc2ccncc2)c2ccccc2n1 | nt | nt | -2.9% | nt | nt | 8.91µM*
O=C(Nc1ccc(F)cc1)C(c1ccncc1)N1CCN(CC(=O)N2CCCC2)CC1 (configuration not stated) | 6.3 | -2.6 | nt | nt | nt | nt
N#C/C(=C(/O)CO/N=C/c1ccccc1Cl)c1nc2ccccc2[nH]1 | 0.4 | nt | -2.3% | -8.2% | nt | -28.8%
Cc1ccc(C(C)NC(=S)NC2CCCCC2)cc1C (configuration not stated) | nt | nt | 3.98µM* | nt | -12.0% | 2.51µM*
O=C1NC[C@H](CC2CCCCC2)N(CCc2cccc3ccccc23)C1=O | 3.1 | -2.0 | nt | nt | nt | nt
Cc1[nH]n(-c2ccccc2)c(=O)c1/C=N\NC(=O)C1COc2ccccc2O1 (configuration not stated) | -88.7* | -80.6* | 1.12µM* | ? | -11.9% | 0.794µM*
O=C(O)C1C2CCC(C2)C1C(=O)N1CCCC1 (configuration not stated) | 5.0 | 4.9 | nt | nt | -7.5% | nt
CCCCNC(=S)Nc1ccc(SC(F)F)cc1 | -15.7 | 26.6 | 0.9% | 6.6% | -3.6% | 14.4%
C/C(=N\Nc1nc(C(=O)O)cs1)c1ccccc1 | ? | ? | 5.01µM* | -15.3% | -3.3% | 0.631µM*
Cc1cccc(OCc2n[nH]c(=S)n2Cc2ccccc2)c1 | -4.5 | -11.5 | ? | -0.5% | 0.0% | 2µM*
CNC(=O)C[C@H]1C(=O)N(CCc2ccccc2)C[C@@H]1Cc1ccccc1 | 0.1 | 3.4 | nt | nt | nt | nt
O=C(NC(=S)N(CC1CCC1)CC1CCCO1)c1cccc([N+](=O)[O-])c1 (configuration not stated) | 1.3 | nt | 0.282µM* | -0.7% | 5.1% | 56.2µM*
c1ccn2cc(C34CC5CC(CC(C5)C3)C4)nc2c1 | -25.8 | 14.6 | 22.4µM* | -16.6% | nt | 5.62µM*
O=S(=O)(Cc1ccccc1)NCC1CCCN(Cc2ccc(F)c(F)c2)C1 (configuration not stated) | -4.6 | 8.2 | 6.7% | -2.9% | 0.0% | 16.6%
C=CCn1c(C(C)(C)C)nc2ccccc21 | 0.7 | 6.6 | 7.3% | 0.3% | 0.0% | -25.7%
C=CCn1c(-c2ccco2)n[nH]c1=S | -0.2 | -1.6 | ? | -2.3% | 5.7% | 10µM*
CCCc1cc(CNC(=O)C2CCC(=O)N(Cc3ccccc3OC)C2)on1 (configuration not stated) | -1.3 | 7.5 | 6.6% | nt | -2.8% | 0.6%
NC(=O)CC1(c2ccccc2)CCCCC1 | 5.4 | 2.4 | nt | nt | nt | nt
CCCN(CC1CC1)C(=S)NC(=O)C1CC1 | -2.0 | -0.4 | 12.6µM* | -0.4% | -2.0% | 3.98µM*
CN(C)S(=O)(=O)c1cccc2c1C(=O)c1ccccc1C2=O | -29.8 | 0.0 | -4.7% | -7.6% | ? | -33.0%
COc1ccccc1-c1nc(Nc2ccncc2)c2ccccc2n1 | nt | nt | 9.1% | nt | nt | -32.5%
Cc1[nH]n(-c2ccccc2)c(=O)c1/C=N/N(C)c1ccccc1 | -19.1 | 0.9 | ? | -10.8% | 6.5% | 7.94µM*
CCCCCCCCCCOC(=O)C[N+](C)(C)C/C=C(/C)Cl | 6.8 | 7.2 | 22.4µM* | 13.5% | nt | 14.2%
O=C(O)c1cc(/C=C/C(=O)c2cc(F)ccc2O)c2c(c1)COCO2 | -6.3 | nt | 10µM* | -16.3% | 5.8% | 12.6µM*
Cc1cc(CNC(=O)C2CCC(=O)N(Cc3ccccc3F)C2)nn1C (configuration not stated) | 3.1 | -5.0 | -1.5% | nt | 1.4% | 35.1%
SMILES | Six1-Eya2 blk | CtBP-E1A blk | VP16 counter | CBFb-RUNX1 inh | MBNL1 CUG block | RORgamma inh
CC(C)Cn1c(-c2ccco2)n[nH]c1=S | 0.2 | 14.3 | ? | -3.5% | 4.4% | 10µM*
Cc1cccc(CS(=O)(=O)c2ncc(Cl)c(C(=O)Nc3nnc(C(C)C)s3)n2)c1 | -23.3 | -3.3 | ? | nt | ? | 0.0224µM*
COc1ccc(C(=O)NC(=S)NNC(=O)c2ccncc2)cc1Br | -4.9 | -15.9 | nt | nt | nt | nt
CCOC(=O)Cc1csc(NC(=S)NC(=O)c2ccc([N+](=O)[O-])cc2)n1 | -4.0 | -4.0 | ? | -7.5% | nt | 10µM*
CCc1ccc(NC(=S)Nc2cccc3cnccc23)cc1 | -0.8 | -1.5 | ? | -3.3% | ? | 11.2µM*
CCOC(=O)c1c(SCCN2CCCC2)n(-c2ccccc2)c(=S)n(-c2ccccc2)c1=O | 8.0 | -5.3 | nt | nt | nt | nt
COc1ccc(C(=S)NC2CCCCC2)cc1 | 3.7 | -3.3 | 7.6% | 6.9% | -6.2% | -29.9%
CC(=O)OCC1OC(C#Cc2ccccc2)C=CC1OC(C)=O (configuration not stated) | nt | nt | ? | 10.1%[13.1 µM] | nt | ?
S=c1[nH]ccn1-c1cccc(Cl)c1Cl | -0.2 | nt | ? | 1.0% | -7.3% | 7.94µM*
Cc1cccc(NC(=S)NC2CCCCCC2)c1C | -11.1 | -2.7 | 7.08µM* | -11.2% | -12.1% | 3.16µM*
Nc1c(O)cccc1C(=O)C[C@@H](N)C(=O)O | nt | nt | -10.7%[17 µM] | 16.8%[21.7 µM] | nt | 8.1%[16.9 µM]
Cc1ccc(C(=O)NC(=S)N2CCN(c3cc(C)ccc3C)CC2)cc1 | -14.4 | -8.3 | 1µM* | nt | -3.2% | 1µM*
CC(C)NC(=O)N1CCC2(CC1)CCN(C(=O)c1cnccn1)CC2 | nt | nt | 3.8% | nt | nt | 1.4%
CC(C)n1c(SCC(=O)Nc2nncs2)nnc1-c1ccco1 | ? | -0.6 | -4.4% | nt | 2.5% | 0.0%
COc1ccc(CCN(Cc2ccccn2)C(=S)Nc2cccc(C)c2)cc1OC | 14.7 | 18.2 | -1.5% | -1.9% | -1.3% | 10µM*
O=C(NCc1ccccc1)C1CCCN(C(=O)NCc2ccccc2)C1 (configuration not stated) | 9.8 | 3.8 | 22.1% | nt | -1.3% | -29.3%
O=C(/C=C/c1ccc(O)cc1)c1ccc(O)cc1O | 4.7 | 5.6 | ? | -12.1% | 2.7% | 1.78µM*!
C=CCNc1nc2cc(-c3cccc(NC(C)=O)c3)sc2c(=O)n1C | -6.5 | 0.8 | nt | nt | nt | nt
O=Cc1coc2c(ccc3ccccc32)c1=O | nt | nt | -8.8% | nt | -7.4% | 3.4%

Assay outcomes (PubChem)
